FBPA Giardia inh: qHTS Assay for Inhibitors of Fructose-1,6-bisphosphate Aldolase from Giardia Lamblia | purified Giardia FBPA | Potency, µM (titrated, usually from 59.6 µM), for inactives: at the top dose activity, negative = inhibition, most hits filed as inhibitors | A8B2U2 | actives 0.71% (n = 290,000); further: potency means the concentration at half of the fitted maximal effect; nearly all actives have a fitted effect of over 55% in size
Target sequence (A8B2U2 whole entry, looked up): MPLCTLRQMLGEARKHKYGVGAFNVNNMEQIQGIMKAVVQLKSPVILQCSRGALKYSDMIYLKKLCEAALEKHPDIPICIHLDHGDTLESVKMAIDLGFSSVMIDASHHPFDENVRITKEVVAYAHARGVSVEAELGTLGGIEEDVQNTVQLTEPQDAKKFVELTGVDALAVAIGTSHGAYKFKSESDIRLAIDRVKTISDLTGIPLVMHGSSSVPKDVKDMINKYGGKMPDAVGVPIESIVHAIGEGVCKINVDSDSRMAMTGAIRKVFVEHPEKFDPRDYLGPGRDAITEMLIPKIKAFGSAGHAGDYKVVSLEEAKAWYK
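40 nM FBPA preincubated 10 min at RT with compound (up to 57.5 uM final), then substrate plus GAPDH/TPI/NAD/arsenate coupling and diaphorase/resazurin added. Fluorescence read after 20 min at RT, 525/598 nm.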
Vaccinia mCherry: qHTS for Stage-Specific Inhibitors of Vaccinia Orthopoxvirus: mCherry Reporter Primary qHTS | actives 0.63% (n = 310,000) | Potency, µM (highest dose often 36.5 µM), inactives show at the highest dose activity change, negative = inhibition, actives largely listed as inhibitors | AID 720579, 2013 | Vaccinia virus mCherry reporter infection, fluorescence; calls by dose curve; tested in A549 cells; further: potency means the concentration at half of the fitted maximal effect; nearly all actives have a fitted effect of over 35% in size
FMDV inh: High Throughput Screening for Foot and Mouth Disease Virus Antivirals; actives 1.2% (n = 410,000); FMDV antiviral cell-based qHTS; Potency, µM (top dose mostly 57.9 µM), without a hit: at the top dose activity change, negative = inhibition, actives largely listed as inhibitors; calls by dose curve; tested in HEK293T cells; further: read-out not given here; potency means the concentration at half of the fitted maximal effect; nearly all actives have a fitted effect of over 45% in size
VACV Venus inh: qHTS for Stage-Specific Inhibitors of Vaccinia Orthopoxvirus: Venus Reporter Primary qHTS | Vaccinia virus Venus reporter expression, fluorescence | actives 0.46% (n = 330,000) | Potency, µM (top dose mostly 36.5 µM), without a hit: at the highest dose activity change, negative = inhibition, most hits filed as inhibitors | AID 720580, 2013; calls by dose curve; tested in A549 cells; further: potency means the concentration at half of the fitted maximal effect; nearly all actives have a fitted effect of over 30% in size
HCV inh: qHTS Assay for Inhibitors of Hepatitis C Virus (HCV); Huh7.5.1 HCVcc-Cre infection, luciferase reporter, 44 h; Potency, µM (titrated, usually from 41.8 µM), without a hit: top-dose activity change, negative = inhibition, hits mostly inhibitors; actives 3.4% (n = 340,000); further: potency means the concentration at half of the fitted maximal effect
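1,000 cells/well; 4 h culture; + compound; + HCVcc-Cre (~0.5 moi); 44 h; luciferase substrate, RT 15 min; read 15 sec.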
HCMV inh: qHTS Assay for inhibitors of the human cytomegalovirus (HCMV); AID 1259415, 2018; activity change, negative = inhibition, % at 57.5 µM; HFF cells, HCMV-luciferase reporter, 72 h; stronger effect = lower value; actives 4.5% (n = 410,000); in the data active means activity change below about -60%; inconclusive means no clear call, values can overlap the other calls; inactive means above about -39%
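Two compound doses tested in HFFs infected with HCMV-luciferase, MOI 1 PFU/cell, 72 h at 37C. Lysate luminescence read with OneGlo; data normalized against buffer-only and 10uM Salinomycin inhibitor controls.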
* marks the source's active call; other numbers are inactive results; i = inactive; ? = inconclusive; nt = not tested or not shown; + = active, no number; ! = not active in a repeat; [ ] = dose if it differs, or a comment. Only some compounds are listed: those with a hit (about 7.5% of all), similar ones and a draw of the others. Unless noted, the call rests on the fitted dose curve; in most records, active means well fitted curve in the direction sought with a large enough effect; inconclusive means small, poorly fitted or top-dose-only effect, or another doubt; inactive means no such curve, though single readings can be large; an effect the other way counts as inactive or inconclusive. On the % scale 0 is the no-effect control and ±100 the full control effect.

SMILES | FBPA Giardia inh | Vaccinia mCherry | FMDV inh | VACV Venus inh | HCV inh | HCMV inh
CCCN1CCN(CCCNC(=O)c2ccc3c(c2)sc2nc(-c4ccc(C)cc4)cn23)CC1 | nt | 7.08µM* | 4.8% | ? | nt | nt
CN(C)c1ccc(C(=O)c2ccc(N(C)C)c3ccccc23)cc1 | -4.3% | nt | 42.4% | ? | 11.2µM* | -80.0*
CCC(C(=O)NC1CCCC1)n1c(C2CCCC2)nc2ccccc21 (stereo not given) | nt | 5.6% | -3.9% | 0.2% | nt | -20.9
COc1ccc(-c2csc3ncnc(N4CCN(c5ccccc5OC)CC4)c23)cc1 | 12.9% | i | ? | -2.8% | 11.2µM* | -16.5
COc1ccccc1N(CC(=O)NCc1ccccn1)S(C)(=O)=O | -3.5% | i | nt | -7.2% | 0.9% | -65.8*
COc1ccc(C)cc1-n1nnnc1SCc1cc(=O)n2cc(C)ccc2n1 | -5.4% | -17.1% | 15.8µM* | -20.2% | ? | -71.9*
CC(=O)S[C@H]1CC2=CC(=O)CC[C@@]2(C)[C@H]2CC[C@@]3(C)[C@H](CC[C@]34CCC(=O)O4)[C@@H]12 | 3.7%[21.7 µM] | nt | nt | nt | nt | nt
Cc1ccccc1OCC(=O)OCC(=O)c1c[nH]c2ccccc12 | nt | nt | -2.3% | nt | 3.1% | 3.2
Cc1ccccc1CN1C[C@@H]2C[C@@H](c3cn[nH]c3-c3ccccc3)N3CCC[C@@]23C1=O | 0.4% | -11.1% | 10.3% | -7.4% | 12.6µM* | -66.4*
Cc1cc(NC(=O)CSc2nc3ccccc3c(=O)n2C2CCCC2)no1 | 3.1% | nt | -19.0% | nt | -5.3% | -62.2*
Cc1nn(C)c(C)c1S(=O)(=O)N(CC(=O)NCCc1ccccc1)c1ccc(C(C)C)cc1 | nt | -8.4% | -26.0% | -12.7% | nt | -3.5
Cn1nnnc1Sc1ncnc2scc(Br)c12 | nt | nt | 22.4µM* | nt | nt | -97.4*
Cn1nc(C(C)(C)C)cc1C(=O)N1CCCCC1c1cc(C(=O)NCc2ccc(F)cc2)no1 (stereo not given) | nt | 15.6% | ? | -12.6% | nt | -74.9*
CCCN1C(=O)c2ccccc2NC1c1ccc(OC)c(COc2cccc(C)c2C)c1 (stereo not given) | nt | 30.6% | nt | -2.7% | nt | nt
N#Cc1ccc(-c2csc(NNC(=O)c3ccccc3)n2)cc1 | 1.7% | ? | -12.6% | 11.7% | -18.8% | -31.4
NC(=O)C1CCCN(C(=O)Nc2cccc3ccccc23)C1 (stereo not given) | -24.8% | nt | -10.9% | 13.1% | 8.1% | -64.1*
O=C(CCNC(=O)c1ccc([N+](=O)[O-])cc1)NCCc1ccccc1 | 3.2% | -29.8% | 2.4% | -7.7% | 6.5% | 16.6
CC(C)CNC(=O)C(C)(C)n1cc(NC(=O)COCc2ccccc2)cn1 | nt | nt | nt | nt | nt | 4.3
CC(C)NC(=S)N=Nc1c(O)[nH]c2ccc([N+](=O)[O-])cc12 | -20.8% | -29.6% | ? | -26.3% | 1.12µM* | ?
CCOC(=O)C1CCN(C(=O)c2ccc3c(c2)sc2nc(-c4ccc(OC)cc4)cn23)CC1 | nt | 2.4% | -28.7% | -6.2% | nt | nt
Cc1cc(C)n(-c2ccc(C(=O)N3CCN(S(=O)(=O)c4cccc(Br)c4)CC3)cc2)n1 | nt | nt | ? | nt | 7.94µM* | -64.2*
O=C(Nc1ccc(NC(=O)c2ccccc2F)cn1)c1ccco1 | 1.5% | -13.1% | -43.5% | -11.8% | -1.1% | 30.0
O=C(Nc1nc(-c2ccc(Br)cc2)cs1)c1cccnc1 | 0.0% | -4.8% | -16.9% | -3.4% | -29.9% | -63.6*
O=S(=O)(N/N=C/c1ccccc1OCc1ccc(Cl)cc1)c1ccccc1 | -9.2% | -19.1% | 61.8% | -26.6% | ? | -83.4*
Cc1ccc(S(=O)(=O)CC(=O)Nc2nc3c(C)cc(C)cc3s2)cc1 | nt | -13.9% | -1.8% | -2.7% | nt | ?
SMILES | FBPA Giardia inh | Vaccinia mCherry | FMDV inh | VACV Venus inh | HCV inh | HCMV inh
Brc1ccc(-c2csc(-c3c[nH]c4ccccc34)n2)cc1 | 0.6% | nt | 29.2% | -29.0% | 6.31µM* | -10.2
O=C(CC1SC(N2CCCC2)=NC1=O)Nc1ccc(C(=O)N2CCN(c3cccc(Cl)c3)CC2)cc1 (stereo not given) | nt | ? | ? | -29.7% | -5.1% | 7.3
CCOC(=O)N1CCN(C(=O)c2ccc3c(c2)sc2nc(-c4ccc(OC)cc4)cn23)CC1 | 0.4% | -11.9%[1.46 µM] | -11.1% | ? | 14.1µM*! | nt
COC(=O)c1cn(-c2ccccc2)nc1-c1ccccc1 | -2.1% | nt | -8.7% | -11.0% | 11.2µM* | 14.2
CC(C)c1ccc(C(=O)Nc2ccc(CN3CCOCC3)cc2)cc1 | 10.0% | -13.6% | -5.6% | -17.5% | ? | -82.9*
CN1OC(C)(CC(=O)Nc2ccccc2)N=C1c1ccc(Br)cc1 (stereo not given) | nt | nt | nt | nt | nt | -11.5
COc1ccc(C(=O)Nc2ccccc2C(=O)N2CCCCCC2)cc1 | 5.5% | i | -6.4% | 2.0% | 19.1% | ?
CCC(C)(C)NC(=O)C(c1ccc(C)cc1)N(Cc1ccco1)C(=O)CCC(=O)Nc1nccs1 (stereo not given) | 4.4% | nt | 0.0% | -13.1% | 13.1% | -10.9
CCOc1ccc(NC(=O)[C@H](Cc2ccccc2)N2Cc3ccccc3C2=O)cc1 | nt | -5.2% | -1.4% | -3.9% | nt | 7.1
COc1ccc(C(=O)Nc2oc(-c3ccccc3)c(-c3ccccc3)c2C#N)cc1 | -0.1% | -18.6% | -17.7% | -5.8% | 10µM* | ?
Cc1cc(C)cc(N(C(=O)CNS(=O)(=O)c2ccccc2)C(C(=O)NCc2ccccc2)c2ccc(C)o2)c1 (stereo not given) | -3.9% | -0.1% | -9.5% | -12.4% | 23.1% | 1.9
CCOC(=O)C(C)Sc1ccc2nnc(-c3ccc(OCC)cc3)n2n1 (stereo not given) | nt | -11.3% | nt | -27.2% | nt | nt
CCCCCCC(=O)Nc1nc(C)c(-c2csc(Nc3ccc(Cl)cc3)n2)s1 | 5.9% | 5.01µM* | -6.2% | ? | 5.2%[8.37 µM] | nt
CCOc1cc(/C=C2/C(=O)ON=C2C)ccc1OCc1ccc(F)cc1 | -16.5% | -7.6% | 22.0% | -14.1% | ? | -97.0*
C[C@H](NC(=O)[C@H]1N2C(=O)c3ccccc3C2SC1(C)C)C(=O)N1CCC[C@H]1C(=O)O (stereo not given in full) | ? | -6.0% | -6.2% | -7.9% | 1µM* | 13.5
O=C(CSc1c2c(nc3cc(Cl)ccc13)CCCC2)NCCCN1CCOCC1 | -6.2% | -5.0% | ? | -17.3% | ? | 13.2

High-throughput results (PubChem BioAssay)
